Inconclusive results are not listed. A number with no mark means an inactive call. Activity calls are given as the source filed them. The call rests on the fitted dose curve; in most records, active means well fitted activation curve with a large enough effect in the signal ratio in the repeat runs (not every such curve was filed as active); inconclusive means weak or mixed curves, or effect the other way; inactive means no such curve, though single readings can be large or run the other way; the % refers to the signal ratio.
The molecules below were run against Glucocorticoid receptor (Homo sapiens) (UniProt P04150) (assay: qHTS assay to identify small molecule agonists of the glucocorticoid receptor (GR) signaling pathway (AID 720691)). Conditions: GR-bla HeLa, beta-lactamase reporter ratio, 18 h; series mostly up to 62.4 µM; activation: at the top concentration.
Chain of Glucocorticoid receptor (Homo sapiens) (P04150 whole entry, looked up): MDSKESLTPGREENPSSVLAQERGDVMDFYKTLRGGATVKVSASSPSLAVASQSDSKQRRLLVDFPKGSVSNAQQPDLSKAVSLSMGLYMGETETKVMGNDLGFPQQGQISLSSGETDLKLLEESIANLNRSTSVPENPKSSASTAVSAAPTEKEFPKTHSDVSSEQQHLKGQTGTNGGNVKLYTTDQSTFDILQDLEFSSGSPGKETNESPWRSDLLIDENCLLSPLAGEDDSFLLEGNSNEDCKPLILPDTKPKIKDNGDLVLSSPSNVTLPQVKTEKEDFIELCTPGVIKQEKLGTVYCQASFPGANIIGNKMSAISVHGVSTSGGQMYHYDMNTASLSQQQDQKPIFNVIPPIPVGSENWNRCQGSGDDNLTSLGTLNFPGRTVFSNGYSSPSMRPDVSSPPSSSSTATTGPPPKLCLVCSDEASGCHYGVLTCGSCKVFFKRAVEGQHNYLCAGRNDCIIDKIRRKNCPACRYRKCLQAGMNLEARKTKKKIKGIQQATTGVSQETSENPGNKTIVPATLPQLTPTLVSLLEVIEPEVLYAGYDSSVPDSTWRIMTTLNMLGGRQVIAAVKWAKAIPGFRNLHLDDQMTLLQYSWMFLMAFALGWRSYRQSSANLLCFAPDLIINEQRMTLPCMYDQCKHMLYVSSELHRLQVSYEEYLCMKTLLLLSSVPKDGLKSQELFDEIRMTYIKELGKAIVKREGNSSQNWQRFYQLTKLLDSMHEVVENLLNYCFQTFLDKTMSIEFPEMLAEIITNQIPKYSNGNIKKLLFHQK
Source text: U.S. Tox21 Program National Center for Advancing Translational Sciences [NCATS] NIH Chemical Genomics Center [NCGC] U.S. Environmental Protection Agency [EPA] National Institutes of Environmental Health Sciences [NIEHS] National Toxicology Program [NTP] U.S. Food and Drug Administration [FDA] Tox21 Assay Overview: The Glucocorticoid receptor (GR) is one of the members of the nuclear receptor family of ligand-dependent transcription factors. GR plays a critical role in carbohydrate, protein and lipid metabolisms and programmed cell death. CellSensor GR-bla HeLa cell line (Invitrogen) contains a beta-lactamase reporter gene under the control of the glucocorticoid response element stably integrated into HeLa cells, a cervical cancer cell line that expresses glucocorticoid receptor. The activation of the reporter gene under culture conditions can be detected by fluorescence intensity. This cell line has been used to screen the Tox21 10K compound library and to identify the compounds that activate the GR signaling.
Tox21 Assay Protocol Summary: The GR-bla HeLa cells were dispensed at 1500 cells/6 ul/well in 1536-well black wall/clear bottom plates using a Multidrop Combi (ThermoFisher Scientific, Waltham, MA) dispenser. After the assay plates were incubated at a 37 C/5% CO2 incubator for 4 hours, 23 nL of compounds dissolved in DMSO, positive controls or DMSO only was transferred to the assay plate by a pintool station (Kalypsys, San Diego, CA). The plates were incubated at 37 C for 18 hours. After 1 uL of LiveBLAzerTM B/G FRET substrate was added using a Flying Reagent Dispenser (Aurora Discovery, San Diego, CA), the plates were incubated at room temperature for 2 hours, and fluorescence intensity was measured by an Envision plate reader (PerkinElmer, Shelton, CT).
On the % scale 0 is the no-effect control and ±100 the full control effect.

| Compound | activation | Potency |
| --- | --- | --- |
| CC/C=C\CCOC(=O)c1ccccc1 | 3.13% |  |
| C=CCN1CCc2nc(N)sc2CC1 | -2.6% |  |
| C/C=C(\C)C(=O)OC/C=C(\C)CCC=C(C)C | 2.25% |  |
| CCC(C)c1nccnc1OC (stereo not given) | -0.136% |  |
| CCc1ncc(C)[nH]1 | 3.84% |  |
| OCCC(F)(F)C(F)(F)C(F)(F)C(F)(F)C(F)(F)C(F)(F)F | -2.23% |  |
| Cc1cc(O)c(Cl)cc1C | -1.16% |  |
| Cc1ccc2ccccc2n1 | 1.08% |  |
| O=P(O)(O)C(O)(Cc1cccnc1)P(=O)(O)O | 0.355% |  |
| c1coc(Cn2cccc2)c1 | -0.0052% |  |
| C[C@@H]1NC(=O)[C@@H](N)CNC(=O)[C@H](C2CCNC(N)=N2)NC(=O)/C(=C/NC(N)=O)NC(=O)[C@H](CNC(=O)C[C@@H](N)CCCN)NC1=O (stereo not given in full) |  | inactive |
| CCCCNCC | -1.04% |  |
| C=CCCCCCCCCCCCCCC | 1.61% [at 29.2 µM] |  |
| Cc1nnc(C(=O)NC(C)(C)c2nc(C(=O)NCc3ccc(F)cc3)c(O)c(=O)n2C)o1 | -1.44% |  |
| CCOC(=O)c1ccc(N(C)C)cc1 | 0.371% |  |
| CC(O)C(CO)C(C)O (stereo not given) | 0.105% [at 79.2 µM] |  |
| CCCCN1C(=O)c2ccccc2C1=O | -1.53% [at 79.2 µM] |  |
| O=C(O)CCC(=O)Nc1ccc(S(=O)(=O)Nc2nccs2)cc1 | 1.68% [at 29.2 µM] |  |
| COc1ccc2cc(CCC(C)=O)ccc2c1 | -1.2% [at 29.2 µM] |  |
| O=C1Nc2ccccc2C1=O | -3.28% |  |

| Compound | activation | Potency |
| --- | --- | --- |
| O=C(O)COc1ccc2ccccc2c1 | -4.43% |  |
| CN(C)CCCN(C)C | -0.0659% [at 6.9 µM] |  |
| CC(=O)OC/C=C(/C)CCC=C(C)C | 6.59% |  |
| CCCCCC(CC)OC(=O)CCCOc1ccc(Cl)cc1Cl (stereo not given) | -2.53% |  |
| CCOCCOCCOC(C)=O | -1.8% [at 79.2 µM] |  |
| COC(C)(C)CC(C)=O | 1.06% |  |
| CC(C)(C)OC=O | -0.116% [at 79.2 µM] |  |
| C=CC(=O)OCCOCCOCC | 3.15% |  |
| CC(=O)OC1CCC(C(C)(C)C)CC1 (stereo not given) | 0.142% |  |
| CCCCCCC(O)CO (stereo not given) | -0.141% |  |
| C=CC(C)(CCC=C(C)C)OC(=O)C(C)C (stereo not given) | 2.43% |  |
| C[n+]1ccccc1/C=N/O | -1.57% [at 29.2 µM] |  |
| C=CCn1cc[n+](C)c1 | -0.637% [at 79.2 µM] |  |
| CCCCCCCCCCCCCCBr | 0.684% [at 79.2 µM] |  |
| O=S(=O)(O)c1ccc(Cl)cc1 | -1.11% |  |
| CC/C=C/CCCCCCCCCCOC(C)=O | 1.57% |  |
| CN1C(CCl)Nc2cc(Cl)c(S(N)(=O)=O)cc2S1(=O)=O (stereo not given) | -3.32% |  |
| CC(C)CC(O)Cc1ccccc1 (stereo not given) | 1.94% |  |
| N#CC1(N)CCCCC1 | 0.503% [at 79.2 µM] |  |
| C=CCCCCCCCCOC(C)=O | 0.121% |  |
